Among the data in PubChem BioAssay (NCATS) are max response, outcome and Potency values, retold here.

Common to all, as to test: Cytotoxic Profiling of Annotated Libraries Using Quantitative High-Throughput Screening (AID 1296008); further: nearly all actives have a fitted effect of over 60% in size
Settings in all cases: Five cell lines viability, CellTiter-Glo ATP luminescence, 48-72 h; max response: active compounds read low
For orientation: Cellular ATP, detected with luciferase, serves as a proxy for viable cell number.

The test system of assay [1] is CRL-7250. In a few lines:
(§1)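 Compounds were pin-transferred onto cells and incubated 48 or 72 hr at 37 degree Celsius, 95% humidity. CellTiter-Glo was added, plates sat 10 min at room temperature, then ATP-coupled luminescence was imaged as the viability read-out.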

Assay [2] relates to HEK293. In short, it runs like this:
as §1

Assay [3] has as its system HaCat. In a few lines:
as §1

For assay [4], the system named is KB-3-1. In a few lines: as §1
Assay [5] has as its system NIH3T3. In a few lines:
as §1

Results filed as inconclusive are left out. Unmarked numbers belong to inactive results. Activity calls are given as the source filed them. The call rests on the fitted dose curve; in most records, active means well fitted inhibition curve with a large enough effect; inconclusive means small, poorly fitted or top-dose-only effect; inactive means flat fitted curve, though single readings scatter.
On the % scale 0 is the no-effect control and ±100 the full control effect; potency means the concentration at half of the fitted maximal effect.

`CC(=O)O[C@H]1[C@H](O[C@H]2[C@@H]3C=CO[C@@H](O[C@@H]4O[C@H](CO)[C@@H](O)[C@H](O)[C@H]4O)[C@@H]3[C@@]3(CO)O[C@@H]23)O[C@@H](C)[C@H](OC(=O)/C=C/c2ccccc2)[C@H]1OC(=O)/C=C/c1ccccc1`: the max response in assay [1] was -1.73%; in assay [2], -0.402%; in assay [3], -13%; in assay [5] it was 0.432%. The outcome in assay [4] was inactive.
Turning to `O=C(Nc1ccc(S(=O)(=O)Nc2ccccc2Cl)c(Cl)c1)c1ccccn1`, the max response was 0.561% in assay [1]; -10.8% in assay [2]; -15.8% in assay [3]; -5.44% in assay [4]; -3.89% in assay [5].
As for `CC1CC[C@]2(C(=O)O)CC[C@]3(C(=O)O)C(=CCC4[C@@]5(C)CC[C@H](OC6OC(C)C(O)C(OC7OC(CO)C(O)C(O)C7O)C6O)C(C)(C)C5CC[C@]43C)C2C1C` (stereo not given in full), the max response in assay [1] was -0.92%; in assay [2], -0.0822%; in assay [3] it was -2.82%; in assay [5], 2.41%. Besides, the call in assay [4] was inactive.
Regarding `CC1CCC2(CO)C(C(=O)O)=CCCC2C1(C)CCc1ccoc1` (stereo not given), the compound was called inactive in assay [1]. Besides, the max response in assay [2] is -3.01%; in assay [3] it was -11.9%; in assay [4], 3.67%; in assay [5], -11.3%.
For `C#CCN(Cc1cc2c(=O)[nH]c(C)nc2cc1Br)c1ccc(C(=O)NCc2cccnc2)cc1`, the Potency was 51.7 nM (active) in assay [1]; 4.6 nM (active) in assay [2]; 41.1 nM (active) in assay [3]; 5.2 nM (active) in assay [4]; 9.2 nM (active) in assay [5].
For `C/C=C1\[C@H](O[C@@H]2O[C@H](CO)[C@@H](O)[C@H](O)[C@H]2O)OC=C(C(=O)OC)[C@H]1CC(=O)O`, the max response is -9.39% in assay [1]; 3.99% in assay [2]; -13.1% in assay [3]; -0.621% in assay [4]; -1.8% in assay [5].
In the case of `C[C@@H]1O[C@@H](O[C@H]2[C@H](O)[C@@H](O)[C@H](OC[C@H]3O[C@@H](OC(=O)[C@]45CCC(C)(C)C[C@H]4C4=CCC6[C@@]7(C)CC[C@H](O[C@@H]8OC[C@H](O)[C@H](O[C@@H]9O[C@H](CO)[C@@H](O)[C@H](O)[C@H]9O)[C@H]8O)[C@@](C)(CO)C7CC[C@@]6(C)[C@]4(C)CC5)[C@H](O)[C@@H](O)[C@@H]3O)O[C@@H]2CO)[C@H](O)[C@H](O)[C@H]1O` (stereo not given in full), the compound was classed as inactive in assay [1]. In addition, the max response in assay [2] is -14.9%; in assay [3], -0.978%; in assay [4], 8.88%; in assay [5] it was -6.93%.
With `COc1ccc(F)cc1-c1cc(NC(=O)[C@@H]2CCCNC2)ncc1Cl`, the Potency was 291 nM (active) in assay [1]; 259 nM (active) in assay [2]; 1160 nM (active) in assay [3]; 231 nM (active) in assay [4]; 1030 nM (active) in assay [5].
As for `C=C[C@@]12COC(=O)C(=C)C1[C@@H](O)[C@H](C(=C)C(=O)OC)[C@@H](OC(=O)C(=C)CO)C2` (stereo not given in full), the max response is -22.2% in assay [1], -6.28% in assay [3] and -25.8% in assay [5]. Besides, the Potency in assay [2] is 10000 nM (active). In assay [4], the result was inactive.
Regarding `C=CC(C)(C)C12C=C(OC)C(=O)N3C(C(C)C)C(=O)NC31N(OC)c1ccccc12` (stereo not given), the max response in assay [1] is 1.83%; in assay [2], -5.71%; in assay [3], -0.498%; in assay [5], -14.5%. In assay [4], the compound was called inactive.
The matching figures for `CC(C)(F)C[C@@H](N[C@@H](c1ccc(-c2ccc(S(C)(=O)=O)cc2)cc1)C(F)(F)F)C(=O)NC1(C#N)CC1`: 0.789%, -10.4%, -33%, -4.72% and “inactive”.
As to `COc1cc(C)c(C(=O)O[C@H]2[C@@H](OC(C)=O)[C@H](n3ccc(=O)[nH]c3=O)O[C@@H]2CO)c(OC)c1`, the max response in assay [1] is -2.01%; in assay [2], -0.552%; in assay [3], -9.32%; in assay [4], 0.943%; in assay [5] it was -14.4%.
For the compound `O=C(Nc1ccc(S(=O)(=O)Nc2nccs2)cc1)C(c1ccccc1)c1ccccc1`, the max response in assay [1] was -0.59%; in assay [2], -0.0195%; in assay [3], -1.59%; in assay [4] it was 5.78%; in assay [5], 3.11%.
For `Cc1nc2sc(C(=O)NCc3ccncc3)c(N)c2c(C)c1Cl` the same measures were 0.486%, -2.15%, 0.272%, -3.45% and -29.7%.
With `C=CC1(C)C=C2CCC3C(C)(C)C(O[C@@H]4O[C@@H](CO)[C@H](O)[C@H]4O)CCC3(C)C2CC1O[C@@H]1O[C@H](C)[C@H](O)[C@H](O)[C@H]1O` (stereo not given in full), the max response in assay [1] was -0.496%; in assay [2], -0.0102%; in assay [3], 4.85%; in assay [4], -11.1%; in assay [5], -6.13%.
Consider `C=C(CO[C@@H]1O[C@H](CO[C@@H]2OC[C@](O)(CO)[C@H]2O)[C@@H](O)[C@H](O)[C@H]1O)C1Cc2cc(C(C)=O)ccc2O1` (stereo not given in full), for which the max response was -1.55% in assay [1]; -4.65% in assay [2]; -0.415% in assay [3]; 7.61% in assay [4]; 3.36% in assay [5].
As to `CN[C@H](CC(C)C)C(=O)N[C@H]1C(=O)N[C@@H](CC(N)=O)C(=O)N[C@H]2C(=O)N[C@H]3C(=O)N[C@H](C(=O)N[C@H](C(=O)O)c4cc(O)cc(O)c4-c4cc3ccc4O)[C@H](O[C@H]3C[C@](C)(N)[C@@H](O)[C@H](C)O3)c3ccc(c(Cl)c3)Oc3cc2cc(c3O[C@@H]2O[C@H](CO)[C@@H](O)[C@H](O)[C@H]2O[C@H]2C[C@](C)(NCc3ccc(-c4ccc(Cl)cc4)cc3)[C@@H](O)[C@H](C)O2)Oc2ccc(cc2Cl)[C@H]1O`, the max response was 0.406% in assay [1], -5.83% in assay [2], -0.936% in assay [3] and 1.69% in assay [5]. The call in assay [4] was inactive.
